Results reported in PubChem BioAssay AID651725 (National Center for Advancing Translational Sciences (NCATS), 2012).
Hit rate of the full screen: of about 360,000 compounds, about 2,000 (0.56%) were called active. Inconclusive results (about 2%) are left out. No stated cut-off is given here; in the data, active means activity change below about -65%; inconclusive means mostly about -30% to -63%; inactive means weaker than that. Shown is part of a subset that was picked to be rich in actives.

Biological target: Homeobox protein SIX1 (Homo sapiens) + Protein phosphatase EYA2 (Homo sapiens) (UniProt Q15475+O00167)
Experiment: qHTS Assay for Inhibitors of the Six1/Eya2 Interaction
Conditions: AlphaScreen GST-Six1/His-Eya2 binding, biochemical; stronger effect = lower value
Excerpt: Its expression is low or undetectable in normal adult breast tissue but the gene is over-expressed in 50% of primary breast tumors and 90% of metastatic lesions. […] Similar to Six1, Eya2 is also not expressed in most normal adult tissues, but is reexpressed in cancers. The Six1-Eya interaction is essential for proliferation during embryonic development, and both Six1 and Eya2 have been independently implicated in the same types of cancer. Because Six1 and Eya2 are embryonic genes with little expression in adult tissues, inhibitors of their expression/activity are likely to have limited side effects. Our goal is to identify inhibitors of the Six1/Eya interaction for potential cancer therapy. To this end, we have developed a homogenous AlphaScreen assay targeting the Six1/Eya interaction. We performed a large scale HTS of the Molecular Libraries Small Molecule Repository (MLSMR) to identify inhibitors of the Six1/Eya interaction as potential anti-cancer therapeutics. Compounds identified can also be used as chemical probes to better understand the biological functions of Six1 and Eya. NIH Chemical Genomics Center [NCGC] NIH Molecular Libraries Probe Centers Network [MLPCN] MLPCN Grant: DA033147 Assay Submitter (PI): Rui Zhao, University of Colorado Denver
The first step of the 5 uL AlphaScreen assay is to dispense assay buffer (50 mM Tris, pH 8.0, 300 mM NaCl, 0.05% BSA, 0.02% Tween 20, 1 mM TCEP) into a Greiner 1536 white solid bottom microtiter plate (789175-F). Five microliters is added to Column 1, 4 uL is added to Column 2 and 3 uL is added to Columns 3 through 48. A 5X protein solution (250 nM GST-Six1 protein + 500 nM His-tagged Eya2 protein) is mixed and 1 uL is dispensed to Columns 3-48. Using a 1536 pintool, 23 nL of compound is transferred to the assay plate. A solution of 5X AlphaScreen beads is mixed (50 ug/mL Glutathione linked donor beads + Nickel chelated acceptor beads) and 1 uL is dispensed to Columns 2-48. The assay plate is incubated for one hour, with a lid, at 37 deg C in the dark. The plate is read using a Perkin Elmer Envision using an AlphaScreen protocol.
On the % scale 0 is the no-effect control and ±100 the full control effect.

Chain of Homeobox protein SIX1 (Homo sapiens) + Protein phosphatase EYA2 (Homo sapiens) (O00167 whole entry, looked up): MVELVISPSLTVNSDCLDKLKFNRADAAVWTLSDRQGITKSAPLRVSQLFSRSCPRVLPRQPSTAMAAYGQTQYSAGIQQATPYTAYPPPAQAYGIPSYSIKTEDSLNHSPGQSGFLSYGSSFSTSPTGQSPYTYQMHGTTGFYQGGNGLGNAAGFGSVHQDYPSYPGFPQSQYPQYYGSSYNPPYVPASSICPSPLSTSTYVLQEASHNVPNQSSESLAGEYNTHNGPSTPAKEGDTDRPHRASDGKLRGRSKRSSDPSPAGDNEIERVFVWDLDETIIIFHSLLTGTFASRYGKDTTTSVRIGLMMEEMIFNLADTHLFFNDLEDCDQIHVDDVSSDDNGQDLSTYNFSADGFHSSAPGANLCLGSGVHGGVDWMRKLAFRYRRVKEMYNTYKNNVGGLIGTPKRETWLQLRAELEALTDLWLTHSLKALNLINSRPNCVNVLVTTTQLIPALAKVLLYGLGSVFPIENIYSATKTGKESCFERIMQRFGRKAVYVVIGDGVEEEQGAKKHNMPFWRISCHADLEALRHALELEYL
Chain of Homeobox protein SIX1 (Homo sapiens) + Protein phosphatase EYA2 (Homo sapiens) (Q15475 whole entry, looked up): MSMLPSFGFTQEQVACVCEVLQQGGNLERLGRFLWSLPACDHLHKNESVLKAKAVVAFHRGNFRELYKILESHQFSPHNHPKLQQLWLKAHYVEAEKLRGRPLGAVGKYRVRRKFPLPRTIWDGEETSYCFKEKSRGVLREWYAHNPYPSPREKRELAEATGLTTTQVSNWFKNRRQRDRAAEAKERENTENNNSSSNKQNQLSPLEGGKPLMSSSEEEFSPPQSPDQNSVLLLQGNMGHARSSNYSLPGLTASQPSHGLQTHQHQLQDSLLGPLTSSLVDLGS

Row | Compound | activity change
1 | CCC(=O)CC(c1ccc([N+](=O)[O-])cc1)c1c(O)c2ccccc2oc1=O (stereo not given) | 0.567% (inactive)
2 | COc1ccccc1-n1c(O)c(C=NC2CC2)c(=O)[nH]c1=O | 0.906% (inactive)
3 | CCOC(=O)[C@]12Cc3ccccc3[C@H]1N(C1CCCCC1)C(=O)c1cc(OC)ccc12 | -3.21% (inactive)
4 | O=c1[nH]c(=O)n(CCc2ccc(F)cc2)c(O)c1/C=N/N1CCCCC1 | 5.39% (inactive)
5 | CCCCC(=O)N/N=C/c1c(O)n(CC)c(=S)n(CC)c1=O | -9.7% (inactive)
6 | CC1(C)Cc2c(C#N)c(N3CCNCC3)nc(-c3ccco3)c2CS1 | -3.88% (inactive)
7 | CCCCC(=O)N/N=C/c1c(O)n(-c2ccccc2)c(=O)[nH]c1=O | -83.5% (active)
8 | O=c1[nH]c2ccccc2n1C1CCN(C(c2ccccc2)c2nnnn2Cc2ccccc2)CC1 (stereo not given) | -20.3% (inactive)
9 | O=C(N/N=C/c1c(O)n(Cc2ccccc2)c(=O)[nH]c1=O)c1ccccc1 | -70.8% (active)
10 | CC/C(=N\NC(=O)c1ccccc1O)c1c(O)n(Cc2ccccc2)c(=O)[nH]c1=O | -9.73% (inactive)
11 | O=C(NCC(c1cccnc1)N1CCN(c2ccccc2)CC1)Oc1ccccc1 (stereo not given) | -4.91% (inactive)
12 | CCCCC(=O)N/N=C/c1c(O)n(CCC2=CCCCC2)c(=O)[nH]c1=O | -75.4% (active)
13 | CCC(C)n1c(O)c(/C=N/Nc2nc3c(c(=O)n(C)c(=O)n3C)n2C)c(=O)[nH]c1=S (stereo not given) | -86.1% (active)
14 | O=C(N/N=C/c1c(O)n(C2CC2)c(=S)[nH]c1=O)c1ccccc1 | -88.6% (active)
15 | O=c1[nH]c(=O)n(Cc2ccccc2)c(O)c1/C=N/Nc1c(F)c(F)c(F)c(F)c1F | 1% (inactive)
16 | CCc1nnc(NS(=O)(=O)c2ccc(N=Cc3c(O)n(-c4ccccc4)c(=O)[nH]c3=O)cc2)s1 | 1.54% (inactive)
17 | CC(C)c1ccc(OCC(=O)N2CCN(C)CC2)c(Br)c1 | -2.15% (inactive)
18 | CC[C@H]1CC2CN3CCc4c([nH]c5ccccc45)C(C(=O)OC)(C2)C13 (stereo not given in full) | -23.8% (inactive)
19 | Cc1cccc(-n2c(O)c(/C=N/N3CCOCC3)c(=O)[nH]c2=S)c1 | -2.01% (inactive)
20 | CCOC(=O)[C@]12Cc3cc(OC)ccc3[C@H]1N(C(C)C)C(=O)c1ccccc12 | -2.51% (inactive)
21 | COC(=O)C[C@H]1CC[C@H]2NC[C@@H](O)COC[C@@H]2O1 | 4.76% (inactive)
22 | CC12CN3CC(C)(CN(C1)C3c1cccs1)C2 (stereo not given) | -7.54% (inactive)
23 | O=C(N/N=C/c1c(O)n(C2CC2)c(=S)[nH]c1=O)c1ccccc1Cl | -80.8% (active)
24 | CC(C)c1ccc(-n2c(O)c(/C=N/N3CCOCC3)c(=O)[nH]c2=S)cc1 | 5.13% (inactive)
25 | O=C1NCN(c2ccccc2)C12CCN(C(c1cccs1)c1nnnn1C1CCCCC1)CC2 (stereo not given) | -13.5% (inactive)
26 | COP(=O)(NS(=O)(=O)c1ccccc1)OC | 12.4% (inactive)
27 | COc1ccc(-n2nnnc2C(c2cccc3ccccc23)N2CCC(n3c(=O)[nH]c4ccccc43)CC2)cc1 (stereo not given) | -11.3% (inactive)
28 | COc1ccc(CCn2c(O)c(C=NC3CC3)c(=O)[nH]c2=O)cc1OC | -3.07% (inactive)
29 | O=c1[nH]c(=S)n(C2CC2)c(O)c1/C=N/N1CCOCC1 | -0.819% (inactive)
30 | C[C@]12CCC3C(CC[C@H]4[C@H](O)[C@H](O)CC[C@]34C)C1CC[C@@H]2O (stereo not given in full) | 0% (inactive)
